# This is part of a sample that, as a whole, favours compounds with a hit. Of some 79,000 tested, about 15% had one in any assay. Values without a mark were called inactive. Activity calls are given as the source filed them. Rule as the data show it: active = growth inhibition above about 70%; inactive = the rest.
# Assays:
# [1] = NCI Yeast Anticancer Drug Screen. Data for the rad50 strain (AID 155);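 also: 0% = growth of vehicle-only cultures of the same strain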; conditions: S. cerevisiae rad50 strain growth inhibition, hits give high values
# How it was run: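 Compounds were tested on a yeast strain with an engineered DNA damage repair alteration; the reported value is growth inhibition normalised to vehicle treatment.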
# [2] = NCI Yeast Anticancer Drug Screen. Data for the mec2-1 strain (AID 157); conditions: S. cerevisiae mec2-1 strain, hits give high values
# How it was run: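 Strain: mec2-1 (DNA repair/cell cycle alteration). Compound exposure, then growth measured; inhibition expressed relative to vehicle.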
# [3] = NCI Yeast Anticancer Drug Screen. Data for the sgs1 mgt1 strain (AID 161);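 also: 0% = growth of cultures given vehicle only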; conditions: S. cerevisiae sgs1 mgt1 strain, hits give high values
# How it was run: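 Read-out: growth inhibition vs vehicle controls. Cells: mutant yeast strain deficient in DNA damage repair.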
# [4] = NCI Yeast Anticancer Drug Screen. Data for the cln2 rad14 strain (AID 165);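 also: 0% = growth equal to vehicle treated cultures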; conditions: S. cerevisiae cln2 rad14 strain, hits give high values
# How it was run: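 Compounds are applied to the cln2 rad14 yeast strain, and growth is then compared with that of vehicle-treated cultures to give inhibition.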
# [5] = NCI Yeast Anticancer Drug Screen. Data for the bub3 strain (AID 167); conditions: S. cerevisiae bub3 mutant strain, hits give high values
# How it was run: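 Growth of a checkpoint-deficient yeast mutant is measured after compound exposure. Values represent inhibition relative to vehicle.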
# [6] = NCI Yeast Anticancer Drug Screen. Data for the mlh1 rad18 strain (AID 175); conditions: S. cerevisiae mlh1 rad18 strain growth inhibition, hits give high values
# How it was run: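 Read-out is yeast growth inhibition, calculated against vehicle-only controls. The compound was applied to a strain engineered with DNA damage repair alterations.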
# [7] = at 5.0 µM (retest, dose inferred, filed as 0.5)
# [8] = at 50.0 µM (retest, dose inferred, filed as 5.0)
Structure (SMILES),"growth inhibition [1, 7]","growth inhibition [1, 8]",growth inhibition ([1]; at 50.0 µM),"growth inhibition [2, 7]","growth inhibition [2, 8]",growth inhibition ([2]; at 50.0 µM),"growth inhibition [3, 7]","growth inhibition [3, 8]",growth inhibition ([3]; at 50.0 µM),"growth inhibition [4, 7]","growth inhibition [4, 8]",growth inhibition ([4]; at 50.0 µM),"growth inhibition [5, 7]","growth inhibition [5, 8]",growth inhibition ([5]; at 50.0 µM),"growth inhibition [6, 7]","growth inhibition [6, 8]",growth inhibition ([6]; at 50.0 µM)
CCOC(=O)/C(=C\c1cccc(OC)c1)C(C)=O,-5%,90% (active),90.2% (active),-5%,96% (active),91.7% (active),-11%,93% (active),90% (active),-14%,86% (active),84.3% (active),23%,95% (active),88.3% (active),-16%,95% (active),88.3% (active)
CCOC(=O)C(C(=O)O)(C(c1ccccc1)c1ccccc1)C(c1ccccc1)c1ccccc1,97% (active),98% (active),98.5% (active),100% (active),100% (active),99.5% (active),98% (active),99% (active),98.4% (active),98% (active),99% (active),98.9% (active),98% (active),98% (active),98.3% (active),99% (active),99% (active),99% (active)
CC(=O)N(C1=C(Cl)C(=O)c2ccccc2C1=O)c1ccc(C)cc1,99% (active),99% (active),99.5% (active),100% (active),100% (active),99.5% (active),100% (active),100% (active),99.6% (active),100% (active),98% (active),94% (active),99% (active),99% (active),96.5% (active),100% (active),100% (active),99.5% (active)
O=[N+]([O-])/C(Cl)=C(\Sc1ccccc1)C(Cl)=C(Cl)Cl,100% (active),99% (active),89.8% (active),100% (active),100% (active),93.4% (active),99% (active),99% (active),90.6% (active),99% (active),99% (active),91.9% (active),99% (active),99% (active),91.8% (active),100% (active),99% (active),86.8% (active)
Cc1cc2ccc(N)nc2[nH]c1=O,-7%,-4%,25.6%,-2%,-3%,27.2%,-4%,0%,10.3%,-3%,-1%,85.4% (active),1%,5%,12.7%,-2%,1%,24.8%
Cc1ncn(-c2ccccc2O)c1C,-3%,7%,-10.3%,-8%,-20%,8.05%,-7%,-14%,-28.7%,-2%,-8%,31.7%,-3%,-27%,-5.75%,-9%,9%,-28.3%
CCOc1ccc2nc(Cl)sc2c1,-17%,67%,82.5% (active),-7%,91% (active),89.8% (active),6%,79% (active),69.5%,31%,39%,94% (active),1%,97% (active),96.3% (active),-12%,89% (active),79% (active)
CCCSc1n[nH]c(=S)s1,-3%,5%,27%,2%,30%,53%,-1%,46%,73.1% (active),-10%,29%,32.6%,-6%,13%,52%,-1%,15%,41.7%
CCN(CC)C(=S)N=Nc1c(O)[nH]c2ccccc12,80% (active),99% (active),82.5% (active),76% (active),99% (active),87.2% (active),81% (active),99% (active),89.3% (active),85% (active),90% (active),89.8% (active),76% (active),99% (active),91% (active),82% (active),99% (active),92% (active)

# — PubChem BioAssay (NCI)
